From PubChem BioAssay (NCI)
Several values for one entry are separate records, joined by “and”; a condition that tells them apart may be missing. Equal values may be shown once. The panel holds about 83,000 compounds, 20% with a hit somewhere; the sample as a whole holds those more often.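 Growth was measured after 48 h exposure to one concentration of compound in 96-well plates. Values under 10 count as active.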 Activity calls are given as the source filed them.

Columns and labels:
Assay in all cases: NCI-60 one-dose screen, 48 h (100 = growth as untreated, 0 = no growth, -100 = all killed)
MOLT-4 leukemia = conditions: 10 µM
SR leukemia = conditions: 10 µM
RPMI-8226 leukemia = conditions: 10 µM
OVCAR-8 ovarian = conditions: 10 µM
OVCAR-5 ovarian = conditions: 10 µM
OVCAR-4 ovarian = conditions: 10 µM
SK-OV-3 ovarian = conditions: 10 µM
IGROV1 ovarian = conditions: 10 µM
OVCAR-3 ovarian = conditions: 10 µM
HS 578T breast = conditions: 10 µM
NCI/ADR-RES ovarian = conditions: 10 µM
T-47D breast = conditions: 10 µM
BT-549 breast = conditions: 10 µM
MDA-MB-435 melanoma = conditions: 10 µM
SW-620 colon = conditions: 10 µM
MCF7 breast = conditions: 10 µM unless noted
HCT-116 colon = conditions: 10 µM
HCC-2998 colon = conditions: 10 µM
KM12 colon = conditions: 10 µM

Measured: growth

C/C(=C\c1ccc(Cl)c(Cl)c1)[N+](=O)[O-]
-10.7% (active) and 91.3% (inactive): RPMI-8226 leukemia
inactive: SR leukemia 12.3% and 88.6% | OVCAR-8 ovarian 11.9% and 90.8% | OVCAR-5 ovarian 108% and 104% | SK-OV-3 ovarian 108% and 96.6% | HS 578T breast 82.8% and 103% | NCI/ADR-RES ovarian 30.8% and 93.2% | BT-549 breast 76.3% and 103% | MDA-MB-435 melanoma 126% | HCC-2998 colon 99.6% and 100%
4.34% (active) and 79.2% (inactive): MOLT-4 leukemia
-55.8% (active) and 111% (inactive): IGROV1 ovarian
-97.7% (active) and 107% (inactive): OVCAR-3 ovarian
-79.3% (active) and 57.7% (inactive): T-47D breast
-42.5% (active) and 114% (inactive): OVCAR-4 ovarian
-85.1% (active) and 80.6% (inactive): MCF7 breast
-89.1% (active) and 98.6% (inactive): SW-620 colon
-91.5% (active) and 88.2% (inactive): HCT-116 colon
-35.5% (active) and 98.3% (inactive): KM12 colon

COc1cc2c(cc1OC)C13CCN4CC5=CCOC6CC(=O)N2C1C6C5CC43 (stereo not drawn)
active: HCC-2998 colon -56.9%
inactive: MOLT-4 leukemia 109% and 86.6% | SR leukemia 82% | RPMI-8226 leukemia 56.5% | OVCAR-8 ovarian 99.7% and 113% | OVCAR-5 ovarian 98.2% and 83.9% | OVCAR-4 ovarian 113% and 102% | SK-OV-3 ovarian 101% and 114% | IGROV1 ovarian 106% | OVCAR-3 ovarian 115% and 107% | HS 578T breast 114% and 96.4% | NCI/ADR-RES ovarian 116% and 66.9% | T-47D breast 96.9% and 109% | BT-549 breast 90.3% | MDA-MB-435 melanoma 112% and 110% | SW-620 colon 115% and 106% | MCF7 breast 94.8% and 98.6% | HCT-116 colon 99.4% and 102%

O=C1C(=O)c2ccccc2-c2ccccc21
inactive: SK-OV-3 ovarian 93.7%
active: MOLT-4 leukemia -26.9% | SR leukemia 0.843% | RPMI-8226 leukemia -32.7% | OVCAR-8 ovarian -97.6% | OVCAR-5 ovarian -63.8% | OVCAR-4 ovarian -100% | IGROV1 ovarian -61.7% | OVCAR-3 ovarian -91% | HS 578T breast -20.1% | NCI/ADR-RES ovarian -41.5% | T-47D breast -50% | BT-549 breast -75% | MDA-MB-435 melanoma -97.9% | SW-620 colon -63.3% | MCF7 breast -66.4% | HCT-116 colon -81.5% | HCC-2998 colon -35.4% | KM12 colon -84.5%

O=[P+](O)c1ccccc1
inactive: MOLT-4 leukemia 107% | SR leukemia 102% | RPMI-8226 leukemia 98.6% | OVCAR-8 ovarian 99.9% | OVCAR-5 ovarian 108% | OVCAR-4 ovarian 114% | SK-OV-3 ovarian 101% | IGROV1 ovarian 115% | OVCAR-3 ovarian 109% | HS 578T breast 106% | NCI/ADR-RES ovarian 106% | T-47D breast 99.9% | BT-549 breast 104% | MDA-MB-435 melanoma 118% | SW-620 colon 106% | MCF7 breast 95.9% | HCT-116 colon 100% | KM12 colon 107%

COC1CC2C=C(C)/C=C/C=C/C(=O)NC(c3ccccc3)C/C=C/CCC(O)CC(=O)C2=C1O (stereo not drawn)
active: MOLT-4 leukemia -59.5% | SR leukemia 2.86% | RPMI-8226 leukemia -40.8% | OVCAR-8 ovarian -69.1% | OVCAR-5 ovarian -95.6% | OVCAR-4 ovarian -78.4% | SK-OV-3 ovarian -91.4% | IGROV1 ovarian -90.2% | OVCAR-3 ovarian -83.9% | HS 578T breast -51.4% | NCI/ADR-RES ovarian -44.5% | T-47D breast -65.5% | BT-549 breast -98% | MDA-MB-435 melanoma -90.5% | SW-620 colon -75.9% | HCT-116 colon -96.7% | HCC-2998 colon -53% | KM12 colon -76.1%

Cc1cc(C)c(C[N+](C)(C)C)c(C)c1C
inactive: OVCAR-5 ovarian 10.1% | OVCAR-3 ovarian 11.4%
active: MOLT-4 leukemia 3.91% | SR leukemia 7.44% | RPMI-8226 leukemia -18.4% | OVCAR-8 ovarian 6.43% | OVCAR-4 ovarian 8.09% | SK-OV-3 ovarian 7.37% | IGROV1 ovarian 7.5% | HS 578T breast 0.977% | NCI/ADR-RES ovarian 4.96% | T-47D breast -0.376% | BT-549 breast 7.59% | MDA-MB-435 melanoma 9.06% | SW-620 colon 8.53% | HCT-116 colon 7.93%

[O-][n+]1ccccc1S
inactive: MOLT-4 leukemia 32.1% | OVCAR-8 ovarian 17.2% | OVCAR-5 ovarian 59.1% | OVCAR-4 ovarian 36.2% | SK-OV-3 ovarian 91.1% | OVCAR-3 ovarian 16.9% | HS 578T breast 64% | NCI/ADR-RES ovarian 37% | T-47D breast 53.4% | BT-549 breast 93.5% | MDA-MB-435 melanoma 53.8% | SW-620 colon 42% | MCF7 breast 25.3% | HCC-2998 colon 76.7% | KM12 colon 46.5%
active: SR leukemia 7.55% | RPMI-8226 leukemia 5.89% | IGROV1 ovarian 6.4% | HCT-116 colon -9.38%

COc1cc(/C=C/[N+](=O)[O-])cc(OC)c1OC
active: MOLT-4 leukemia 8.23% | SR leukemia -17.7% | RPMI-8226 leukemia -27.6% | OVCAR-8 ovarian 1.78% | IGROV1 ovarian -22% | OVCAR-3 ovarian -30.9% | HS 578T breast 8.36% | MDA-MB-435 melanoma -22.4% | SW-620 colon -50.5% | MCF7 breast 6.55% | HCT-116 colon -19.2% | HCC-2998 colon -19.9%
inactive: OVCAR-5 ovarian 23% | OVCAR-4 ovarian 34.2% | SK-OV-3 ovarian 89.9% | NCI/ADR-RES ovarian 27.3% | T-47D breast 13.1% | BT-549 breast 40.6% | KM12 colon 18.2%

[Cl][Hg][c]1ccc(Cl)s1
inactive: RPMI-8226 leukemia 18.5% | OVCAR-8 ovarian 60% | OVCAR-5 ovarian 28.2% | OVCAR-4 ovarian 11.2% | SK-OV-3 ovarian 98.2% | IGROV1 ovarian 26.2% | HS 578T breast 59.1% | NCI/ADR-RES ovarian 57.1% | BT-549 breast 14.2% | HCT-116 colon 15.8% | HCC-2998 colon 111%
active: MOLT-4 leukemia -11.5% | SR leukemia -17.1% | OVCAR-3 ovarian -78.7% | T-47D breast -68.5% | MDA-MB-435 melanoma 4.96% | SW-620 colon -26.9%

COc1cc(/C=C\[N+](=O)[O-])ccc1O
inactive: MOLT-4 leukemia 27% and 79.2% | OVCAR-8 ovarian 65.9% and 93.9% | OVCAR-5 ovarian 93.6% and 105% | OVCAR-4 ovarian 92.6% and 113% | SK-OV-3 ovarian 101% and 97% | IGROV1 ovarian 80.8% and 75.4% | OVCAR-3 ovarian 62.4% and 71.5% | HS 578T breast 106% and 94.5% | NCI/ADR-RES ovarian 83.4% and 98.4% | T-47D breast 32.5% and 71.1% | BT-549 breast 56% | MDA-MB-435 melanoma 78.5% and 51.3% | HCT-116 colon 59.3% and 32.9% | HCC-2998 colon 100% and 83.1%
-14.8% (active) and 27.5% (inactive): RPMI-8226 leukemia
7.29% (active) and 67.5% (inactive): SW-620 colon
8.06% (active) and 40% (inactive): SR leukemia

O=C1CCC(=O)N1SC(Cl)(Cl)Cl
inactive: MOLT-4 leukemia 90.4% | SR leukemia 95.2% | RPMI-8226 leukemia 108% | OVCAR-8 ovarian 106% | OVCAR-5 ovarian 110% | OVCAR-4 ovarian 110% | SK-OV-3 ovarian 109% | IGROV1 ovarian 92.6% | OVCAR-3 ovarian 122% | NCI/ADR-RES ovarian 110% | T-47D breast 118% | BT-549 breast 104% | MDA-MB-435 melanoma 102% | SW-620 colon 100% | HCT-116 colon 106% | HCC-2998 colon 103% | KM12 colon 105%

Cn1c(O)c(N=O)c(=O)n(C)c1=O
inactive: MOLT-4 leukemia 101% and 99.9% | SR leukemia 103% and 80% | RPMI-8226 leukemia 110% and 92% | OVCAR-8 ovarian 99.6% and 111% | OVCAR-5 ovarian 116% and 98.1% | OVCAR-4 ovarian 116% and 111% | SK-OV-3 ovarian 108% and 104% | IGROV1 ovarian 111% and 114% | OVCAR-3 ovarian 101% and 94.8% | HS 578T breast 97.1% and 98.9% | NCI/ADR-RES ovarian 101% and 102% | T-47D breast 101% and 97% | BT-549 breast 109% and 99% | MDA-MB-435 melanoma 113% and 93.3% | SW-620 colon 97% and 98.9% | MCF7 breast 104% and 97.2% | HCT-116 colon 113% and 97.3% | HCC-2998 colon 107%

O=c1[nH]c2ccccc2n1C1CCN(CCCC(c2ccc(F)cc2)c2ccc(F)cc2)CC1
-0.627% (active) and 25.7% (inactive): KM12 colon
-81% (active) and 19% (inactive): MDA-MB-435 melanoma
11.2% (inactive) and 0.602% (active): RPMI-8226 leukemia
-74.2% (active) and 39.5% (inactive): OVCAR-3 ovarian
-21.1% (active) and 19.2% (inactive): SW-620 colon
-34% (active) and 15.3% (inactive): MOLT-4 leukemia
55.2% (inactive) and -34.7% (active): HS 578T breast
inactive: OVCAR-8 ovarian 44.3% | OVCAR-5 ovarian 38.3% | OVCAR-4 ovarian 55.6% and 70.2% | SK-OV-3 ovarian 85.8% and 78.4% | IGROV1 ovarian 71.3% and 55.5% | NCI/ADR-RES ovarian 48.3% and 23.7% | T-47D breast 55.7% and 10.2% | BT-549 breast 35.8% and 18.5%
active: SR leukemia -50.8% and -35.4% | HCT-116 colon -68.6% and -39.9% | HCC-2998 colon 7.86% and -80.1%
